Test results published in article PMC11006913.

Key:
Assay in all cases: PBM; 200 nM protein, PBS
Conditions in all cases: dsDNA, one strand shown
HESX1 [1] = biological target: HESX1 (Homo sapiens, UniProt Q9UBX0 95-180, R165K)
HESX1 [2] = biological target: HESX1 (Homo sapiens, UniProt Q9UBX0 95-180)
ALX1 [3] = biological target: ALX1 (Homo sapiens, UniProt Q15699 118-204, L144V)
ALX1 [4] = biological target: ALX1 (Homo sapiens, UniProt Q15699 118-204, L144R)
HESX1 [5] = biological target: HESX1 (Homo sapiens, UniProt Q9UBX0 95-180, R109Q)
ALX3 = ALX3 (Homo sapiens, UniProt O95076 139-225, L168Q)
HESX1 [6] = biological target: HESX1 (Homo sapiens, UniProt Q9UBX0 95-180, P111T)
HESX1 [7] = biological target: HESX1 (Homo sapiens, UniProt Q9UBX0 95-180, F115L)
ALX1 [8] = biological target: ALX1 (Homo sapiens, UniProt Q15699 118-204)
PRRX1 [9] = biological target: PRRX1 (Homo sapiens, UniProt P54821 80-166, F113S)
PRRX1 [10] = biological target: PRRX1 (Homo sapiens, UniProt P54821 80-166)
ALX4 [11] = biological target: ALX4 (Homo sapiens, UniProt Q9H161 200-286)
ALX4 [12] = biological target: ALX4 (Homo sapiens, UniProt Q9H161 200-286, Q225E)
SHOX = SHOX (Homo sapiens, UniProt O15266 103-189, R173C)
PROP1 [13] = biological target: PROP1 (Homo sapiens, UniProt O75360 56-141)
PROP1 [14] = biological target: PROP1 (Homo sapiens, UniProt O75360 56-141, R99H)
PROP1 [15] = biological target: PROP1 (Homo sapiens, UniProt O75360 56-141, F88S)
PROP1 (Homo sapiens, UniProt O75360 56-141, F88S), sequence (O75360 56-141 F88S): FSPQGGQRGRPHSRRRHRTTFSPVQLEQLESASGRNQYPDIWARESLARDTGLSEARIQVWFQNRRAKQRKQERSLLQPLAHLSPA

HESX1 (Homo sapiens, UniProt Q9UBX0 95-180, R165K), sequence (Q9UBX0 95-180 R165K): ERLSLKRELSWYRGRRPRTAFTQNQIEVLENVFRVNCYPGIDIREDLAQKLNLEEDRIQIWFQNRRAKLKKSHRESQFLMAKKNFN
PRRX1 (Homo sapiens, UniProt P54821 80-166, F113S), sequence (P54821 80-166 F113S): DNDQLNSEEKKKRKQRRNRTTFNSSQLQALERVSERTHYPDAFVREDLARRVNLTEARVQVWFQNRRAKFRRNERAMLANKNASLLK
HESX1 (Homo sapiens, UniProt Q9UBX0 95-180, R109Q), sequence (Q9UBX0 95-180 R109Q): as the sequence (Q9UBX0 95-180 R165K) above, with R15Q, K71R counted along it
HESX1 (Homo sapiens, UniProt Q9UBX0 95-180, F115L), sequence (Q9UBX0 95-180 F115L): as the sequence (Q9UBX0 95-180 R165K) above, with F21L, K71R counted along it
PRRX1 (Homo sapiens, UniProt P54821 80-166), sequence (P54821 80-166): as the sequence (P54821 80-166 F113S) above, with S34F counted along it
ALX1 (Homo sapiens, UniProt Q15699 118-204), sequence (Q15699 118-204): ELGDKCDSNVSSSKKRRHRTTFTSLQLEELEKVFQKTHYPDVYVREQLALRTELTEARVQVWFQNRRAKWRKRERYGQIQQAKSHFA
HESX1 (Homo sapiens, UniProt Q9UBX0 95-180), sequence (Q9UBX0 95-180): as the sequence (Q9UBX0 95-180 R165K) above, with K71R counted along it
ALX1 (Homo sapiens, UniProt Q15699 118-204, L144V), sequence (Q15699 118-204 L144V): as the sequence (Q15699 118-204) above, with L27V counted along it
ALX1 (Homo sapiens, UniProt Q15699 118-204, L144R), sequence (Q15699 118-204 L144R): as the sequence (Q15699 118-204) above, with L27R counted along it
HESX1 (Homo sapiens, UniProt Q9UBX0 95-180, P111T), sequence (Q9UBX0 95-180 P111T): as the sequence (Q9UBX0 95-180 R165K) above, with P17T, K71R counted along it
ALX4 (Homo sapiens, UniProt Q9H161 200-286), sequence (Q9H161 200-286): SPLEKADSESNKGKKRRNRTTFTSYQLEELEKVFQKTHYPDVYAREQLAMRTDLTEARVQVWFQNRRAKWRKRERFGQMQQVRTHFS
ALX4 (Homo sapiens, UniProt Q9H161 200-286, Q225E), sequence (Q9H161 200-286 Q225E): as the sequence (Q9H161 200-286) above, with Q26E counted along it
ALX3, sequence (O95076 139-225 L168Q): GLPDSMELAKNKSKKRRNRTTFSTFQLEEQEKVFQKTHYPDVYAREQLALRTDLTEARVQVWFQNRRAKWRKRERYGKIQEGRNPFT
PROP1 (Homo sapiens, UniProt O75360 56-141), sequence (O75360 56-141): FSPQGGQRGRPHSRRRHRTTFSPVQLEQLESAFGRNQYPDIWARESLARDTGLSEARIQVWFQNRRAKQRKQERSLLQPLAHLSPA
PROP1 (Homo sapiens, UniProt O75360 56-141, R99H), sequence (O75360 56-141 R99H): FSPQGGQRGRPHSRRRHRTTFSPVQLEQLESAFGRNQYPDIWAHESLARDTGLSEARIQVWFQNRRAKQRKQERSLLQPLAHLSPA
SHOX, sequence (O15266 103-189 R173C): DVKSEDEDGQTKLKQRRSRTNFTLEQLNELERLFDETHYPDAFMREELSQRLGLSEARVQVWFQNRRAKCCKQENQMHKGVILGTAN

CCGAGCCG
binding signal (HESX1 [1]): 6.36 upbm affinity estimate (log intensity, higher = more binding, comparable within an allelic series)
binding signal (HESX1 [2]): 6.14 upbm affinity estimate (log intensity, higher = more binding, comparable within an allelic series)
binding signal (ALX1 [3]): 6.19 upbm affinity estimate (log intensity, higher = more binding, comparable within an allelic series)
binding signal (ALX1 [4]): 6.2 upbm affinity estimate (log intensity, higher = more binding, comparable within an allelic series)
binding signal (HESX1 [5]): 6.38 upbm affinity estimate (log intensity, higher = more binding, comparable within an allelic series)
binding signal (ALX3): 7.56 upbm affinity estimate (log intensity, higher = more binding, comparable within an allelic series)
binding signal (HESX1 [6]): 6.22 upbm affinity estimate (log intensity, higher = more binding, comparable within an allelic series)
binding signal (HESX1 [7]): 6.62 upbm affinity estimate (log intensity, higher = more binding, comparable within an allelic series)
binding signal (ALX1 [8]): 6.32 upbm affinity estimate (log intensity, higher = more binding, comparable within an allelic series)

GAGCTGGC
binding signal (HESX1 [1]): 6.31 upbm affinity estimate (log intensity, higher = more binding, comparable within an allelic series)
binding signal (HESX1 [2]): 6.3 upbm affinity estimate (log intensity, higher = more binding, comparable within an allelic series)
binding signal (HESX1 [5]): 6.49 upbm affinity estimate (log intensity, higher = more binding, comparable within an allelic series)
binding signal (HESX1 [6]): 6.25 upbm affinity estimate (log intensity, higher = more binding, comparable within an allelic series)
binding signal (HESX1 [7]): 6.47 upbm affinity estimate (log intensity, higher = more binding, comparable within an allelic series)

ATTATTTG
binding signal (HESX1 [1]): 8.97 upbm affinity estimate (log intensity, higher = more binding, comparable within an allelic series)
binding signal (HESX1 [2]): 8.9 upbm affinity estimate (log intensity, higher = more binding, comparable within an allelic series)

GCCGGCGA
binding signal (HESX1 [1]): 6.47 upbm affinity estimate (log intensity, higher = more binding, comparable within an allelic series)
binding signal (PRRX1 [9]): 9.26 upbm affinity estimate (log intensity, higher = more binding, comparable within an allelic series)
binding signal (HESX1 [2]): 6.42 upbm affinity estimate (log intensity, higher = more binding, comparable within an allelic series)
binding signal (HESX1 [5]): 6.45 upbm affinity estimate (log intensity, higher = more binding, comparable within an allelic series)
binding signal (HESX1 [6]): 6.41 upbm affinity estimate (log intensity, higher = more binding, comparable within an allelic series)
binding signal (HESX1 [7]): 6.43 upbm affinity estimate (log intensity, higher = more binding, comparable within an allelic series)
binding signal (PRRX1 [10]): 9.42 upbm affinity estimate (log intensity, higher = more binding, comparable within an allelic series)

TATGGTAA
binding signal (HESX1 [1]): 7.45 upbm affinity estimate (log intensity, higher = more binding, comparable within an allelic series)
binding signal (HESX1 [2]): 7.53 upbm affinity estimate (log intensity, higher = more binding, comparable within an allelic series)

AATGTAAG
binding signal (HESX1 [1]): 7.66 upbm affinity estimate (log intensity, higher = more binding, comparable within an allelic series)
binding signal (HESX1 [2]): 7.68 upbm affinity estimate (log intensity, higher = more binding, comparable within an allelic series)

AATTAACC
binding signal (HESX1 [1]): 11.5 upbm affinity estimate (log intensity, higher = more binding, comparable within an allelic series)
binding signal (ALX4 [11]): 13.6 upbm affinity estimate (log intensity, higher = more binding, comparable within an allelic series)
binding signal (PRRX1 [9]): 11 upbm affinity estimate (log intensity, higher = more binding, comparable within an allelic series)
binding signal (ALX4 [12]): 12.7 upbm affinity estimate (log intensity, higher = more binding, comparable within an allelic series)
binding signal (HESX1 [2]): 11.5 upbm affinity estimate (log intensity, higher = more binding, comparable within an allelic series)
binding signal (ALX1 [3]): 11.3 upbm affinity estimate (log intensity, higher = more binding, comparable within an allelic series)
binding signal (SHOX): 9.27 upbm affinity estimate (log intensity, higher = more binding, comparable within an allelic series)
binding signal (ALX1 [4]): 11.2 upbm affinity estimate (log intensity, higher = more binding, comparable within an allelic series)
binding signal (PROP1 [13]): 11.1 upbm affinity estimate (log intensity, higher = more binding, comparable within an allelic series)
binding signal (HESX1 [5]): 8.77 upbm affinity estimate (log intensity, higher = more binding, comparable within an allelic series)
binding signal (PROP1 [14]): 10.7 upbm affinity estimate (log intensity, higher = more binding, comparable within an allelic series)
binding signal (ALX3): 10.3 upbm affinity estimate (log intensity, higher = more binding, comparable within an allelic series)
binding signal (HESX1 [6]): 10.3 upbm affinity estimate (log intensity, higher = more binding, comparable within an allelic series)
binding signal (PROP1 [15]): 7.52 upbm affinity estimate (log intensity, higher = more binding, comparable within an allelic series)
binding signal (HESX1 [7]): 7.7 upbm affinity estimate (log intensity, higher = more binding, comparable within an allelic series)
binding signal (ALX1 [8]): 12.1 upbm affinity estimate (log intensity, higher = more binding, comparable within an allelic series)
binding signal (PRRX1 [10]): 13.2 upbm affinity estimate (log intensity, higher = more binding, comparable within an allelic series)

ACGGAAGG
binding signal (HESX1 [1]): 6.5 upbm affinity estimate (log intensity, higher = more binding, comparable within an allelic series)
binding signal (PRRX1 [9]): 9.38 upbm affinity estimate (log intensity, higher = more binding, comparable within an allelic series)
binding signal (HESX1 [2]): 6.36 upbm affinity estimate (log intensity, higher = more binding, comparable within an allelic series)
binding signal (ALX1 [3]): 6.56 upbm affinity estimate (log intensity, higher = more binding, comparable within an allelic series)
binding signal (ALX1 [4]): 6.44 upbm affinity estimate (log intensity, higher = more binding, comparable within an allelic series)
binding signal (HESX1 [5]): 6.53 upbm affinity estimate (log intensity, higher = more binding, comparable within an allelic series)
binding signal (HESX1 [6]): 6.63 upbm affinity estimate (log intensity, higher = more binding, comparable within an allelic series)
binding signal (HESX1 [7]): 6.5 upbm affinity estimate (log intensity, higher = more binding, comparable within an allelic series)
binding signal (ALX1 [8]): 6.35 upbm affinity estimate (log intensity, higher = more binding, comparable within an allelic series)
binding signal (PRRX1 [10]): 9.17 upbm affinity estimate (log intensity, higher = more binding, comparable within an allelic series)

CTCTCCAG
binding signal (HESX1 [1]): 6.3 upbm affinity estimate (log intensity, higher = more binding, comparable within an allelic series)
binding signal (ALX4 [11]): 7.91 upbm affinity estimate (log intensity, higher = more binding, comparable within an allelic series)
binding signal (ALX4 [12]): 7.91 upbm affinity estimate (log intensity, higher = more binding, comparable within an allelic series)
binding signal (HESX1 [2]): 6.32 upbm affinity estimate (log intensity, higher = more binding, comparable within an allelic series)
binding signal (HESX1 [5]): 6.51 upbm affinity estimate (log intensity, higher = more binding, comparable within an allelic series)
binding signal (HESX1 [6]): 6.4 upbm affinity estimate (log intensity, higher = more binding, comparable within an allelic series)
binding signal (HESX1 [7]): 6.42 upbm affinity estimate (log intensity, higher = more binding, comparable within an allelic series)

CGCCTAGC
binding signal (HESX1 [1]): 6.27 upbm affinity estimate (log intensity, higher = more binding, comparable within an allelic series)
binding signal (PRRX1 [9]): 9.26 upbm affinity estimate (log intensity, higher = more binding, comparable within an allelic series)
binding signal (HESX1 [2]): 6.37 upbm affinity estimate (log intensity, higher = more binding, comparable within an allelic series)
binding signal (HESX1 [5]): 6.4 upbm affinity estimate (log intensity, higher = more binding, comparable within an allelic series)
binding signal (HESX1 [6]): 6.38 upbm affinity estimate (log intensity, higher = more binding, comparable within an allelic series)
binding signal (HESX1 [7]): 6.57 upbm affinity estimate (log intensity, higher = more binding, comparable within an allelic series)
binding signal (PRRX1 [10]): 9.27 upbm affinity estimate (log intensity, higher = more binding, comparable within an allelic series)
